# Measured values published in PubChem BioAssay AID2401 (Southern Research Specialized Biocontainment Screening …, 2010).
# The campaign covered roughly 2,200 compounds. About 530 (24%) were called active.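 The calls were made as follows: active = inhibition above a set limit at one or more concentrations of the dose series; inactive = inhibition under that limit at every dose.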 Only a sample is shown. Entries that show only a call come without a potency. Potency and affinity values are given separately.
# Experiment: S. Typhimurium nonspecific reporter signal inhibition – Salmonella Typhimurium, GFP fluorescence, counter-screen for PhoP regulon inhibitor project, dose response (AID 2401);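 also: S. typhimurium with Mg-insensitive nmpC-GFP reporter grown at 10 µM Mg2+; drop in reporter fluorescence reflects general culture growth inhibition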
# Conditions: 4 h; series mostly up to 150 µM
row,Structure (SMILES),outcome
1,COc1cccc2[nH]c3c(N4CCN(Cc5ccc6c(c5)OCO6)CC4)ncnc3c12,inactive
2,O=C(NCc1ccco1)C1CC(=O)N(CCc2ccccc2)C1 (configuration not stated),inactive
3,N#C/C(=C\c1ccc(F)c(F)c1)C(=O)NC1CCCCC1,inactive
4,CCSc1nc(C2CC2)cc(-c2cccs2)c1C#N,inactive
5,CNc1nc(Sc2ccccc2)cc(C(F)(F)F)n1,inactive
6,Cc1cc(C)c2nc(NNC(=O)c3ccc(S(=O)(=O)N4CCCCC4)cc3)sc2c1,inactive
7,O=S(=O)(Cc1ccccc1Cl)N1CCN(Cc2ccc3c(c2)OCO3)CC1,inactive
8,COc1ccccc1CNc1nc2nc(C)c(C)c(=O)n2[nH]1,inactive
9,COc1ccc(CCNC(=S)Nc2cccc3ccccc23)cc1,inactive
10,COc1cc(CNCc2cccs2)cc(Br)c1OC,inactive
11,Brc1cccc(CNCc2cccs2)c1,inactive
12,Cc1cccc(Nc2ncccc2C(=O)NCc2cccs2)c1C,inactive
13,Cn1c(=O)c(=O)n(C)c2cc(S(=O)(=O)Nc3ccc4c(c3)OCCO4)ccc21,inactive
14,COc1ccc(/C=N/NC(=O)CC(=O)NCc2cccnc2)cc1,inactive
15,CC(=O)Nc1ccc(C(=O)N2CCN(C(=O)c3ccco3)CC2)cc1,inactive
16,COc1ccc(S(=O)(=O)Nc2ccc(F)c(F)c2)cc1Cl,inactive
17,OC(COc1ccc2c(c1)CCC2)Cn1cnc2ccccc21 (configuration not stated),inactive
18,O=C(Nc1cccc(Cl)c1)Nc1ccc2c(c1)OCO2,inactive
19,O=S1(=O)CC(O)C(Nc2ccccc2Cl)C1 (configuration not stated),inactive

row,Structure (SMILES),outcome
1,NC(=O)c1ccccc1N=Cc1ccccn1,inactive
2,CCCc1cc(=O)oc2cc(OCC(=O)N3CCc4ccccc43)ccc12,inactive
3,CN1CCCC(OC(=O)c2ccc(Cl)cc2)C1 (configuration not stated),inactive
4,O=C(/C=C\c1ccco1)Nc1nc(-c2ccccc2)cs1,inactive
5,Cc1cc(C)c2c(c1)NC(=O)C2(O)CC(=O)c1cccs1 (configuration not stated),inactive
6,O=C(c1ccc(-c2ccccc2)cc1)c1ccccc1C(=O)N1CCOCC1,inactive
7,COc1ccc(/C=C/C(=O)NC(=S)NNC(=O)c2cnccn2)cc1,inactive
8,N#Cc1c(NC(=O)c2cnccn2)sc2c1CCCC2,inactive
9,CC(=O)C1=C(C)NC(SCSc2ccccc2)=C(C#N)C1c1cccnc1 (configuration not stated),inactive
10,CC(=O)NC1C(c2nc3ccccc3s2)=C(c2ccccc2)C(=O)N1c1ccc(C)cc1 (configuration not stated),inactive
11,COc1cccc(-c2nc(-c3ccc(Br)o3)no2)c1,inactive
12,CCc1ccc(OCC(=O)Nc2ccc(-c3cc4ccccc4oc3=O)c(OC)c2)cc1,inactive
13,Oc1ccc(/C=N/n2cnn(Cc3ccccc3Cl)c2=S)c(O)c1,inactive
14,Oc1ccc(/C=N/NC2=NCCCCC2)c(O)c1,inactive
15,CC(=O)Nc1cc(N=Cc2ccc(O)cc2O)c(Cl)cc1Cl,inactive
16,O=C(O)CCS(=O)(=O)c1ccc(-c2ccccc2)cc1,inactive
17,O=C(c1ccco1)c1cn(CC(=O)N2CCCc3ccccc32)c2ccccc12,inactive
18,Cc1ccc([N+](=O)[O-])cc1NC(=O)CN(C(=O)c1ccc(Cl)cc1)C1CCCCC1,inactive
19,O=C(/C=C/c1ccccc1)N/C(=C/c1ccccc1)C(=O)N1CCOCC1,inactive

row,Structure (SMILES),outcome
1,COc1cc(OC)cc(C(=O)N[C@H](C(=O)OCC(=O)Nc2ccc(C(N)=O)cc2)C(C)C)c1,inactive
2,O=C(N/N=C/c1ccc(O)cc1O)C(=O)N/N=C/c1ccc(O)cc1O,inactive
3,CC1C(=O)NN=C1C(=O)N/N=C\c1ccc(O)cc1O (configuration not stated),inactive
4,CC(CN1CCOCC1)C(=O)c1ccccc1 (configuration not stated),inactive
5,O=C(NCCN1CCOCC1)c1ccc2ccccc2c1,inactive
6,Cc1ccc(-c2n[nH]c(=S)n2/N=C/c2cc3c(cc2[N+](=O)[O-])OCO3)cc1,inactive
7,O=Cc1cccn1Cc1ccccc1[N+](=O)[O-],inactive
8,CCCn1c(/N=C/c2ccc3c(c2)OCO3)nc2ccccc21,inactive
9,C(=N\N1CCN(Cc2ccccc2)CC1)/c1cccnc1,inactive
10,COC(=O)c1sccc1N/N=C(\C)c1ccc(F)c(Cl)c1,inactive
11,Cc1cccc2nc(CSc3nc4ccccc4o3)cn12,inactive
12,Nc1nc(Nc2ccc(Cl)cc2)n[nH]1,inactive
13,Cn1c(SCC(=O)NC(=O)c2cccc([N+](=O)[O-])c2)nnc1-c1ccc(F)cc1,inactive
14,Cc1cc(C)c(NC(=S)NC(=O)c2ccc(-c3ccccc3)cc2)c(C)c1,inactive
15,O=C(NNc1c2ccccc2nc2ccccc12)c1ccccc1O,inactive
16,O=C(CSc1nnc(-c2cccnc2)o1)OC1CCCCC1,inactive
17,CCC(C)C(NC(=O)OCc1ccccc1)C(=O)OCN1C(=O)c2ccccc2C1=O (configuration not stated),inactive
18,Cc1cc(C2=NNC(=NC3CC3)SC2)c(C)n1-c1ccccc1,inactive
19,CCn1c(CNC(=O)COc2ccc(C(C)C)cc2)nnc1SCC(=O)Nc1ccccc1,inactive
